Compounds without any hit were thinned out: in the full panel of roughly 83,000, 20% have a hit.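 Percent growth is the endpoint: 0 to 100 indicates growth inhibition (40 means 60% inhibition), 0 means no net growth, and negative values indicate cell death.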 A number with no mark means an inactive call. Calls of active or inactive are those of the source. Rule for the calls: active = growth percent below 10; inactive = the rest.

Some test systems named below: DU-145 prostate; K-562 leukemia; MDA-MB-231 breast; RXF 393 renal; SF-268 CNS; SF-295 CNS; SF-539 CNS; UACC-257 melanoma; M14 melanoma.
What all share (assay): NCI-60 one-dose screen, 48 h (100 = growth as untreated, 0 = no growth, -100 = all killed)
Common to all, as to conditions: 10 µM

In the case of `CN1CCN(CCCn2c(=O)c3sc4ncccc4c3n3nnc(-c4ccccc4)c23)CC1`, the growth with DU-145 prostate is 31.5%; with K-562 leukemia it was -32.5% (active); with MDA-MB-231 breast, -45.5% (active); in the experiment with RXF 393 renal it was -68.3% (active); with SF-268 CNS, -10.8% (active); in the experiment with SF-295 CNS, -76.1% (active). For the same compound, the growth with SF-539 CNS was -90.5% (active); with UACC-257 melanoma, -88.8% (active); with M14 melanoma, -82.7% (active).

For the compound `Cc1ccc(C2NC(=S)N3C(c4ccc(C)cc4)NC(=S)N23)cc1` (stereo unspecified), the growth was 18.7% in the experiment on DU-145 prostate; 5.27% (active) in the experiment with K-562 leukemia; 59.4% in the experiment on MDA-MB-231 breast; 37.6% in the experiment with SF-268 CNS; 6.72% (active) in the experiment with SF-295 CNS; 13.9% with SF-539 CNS. Moreover, the results for the growth with UACC-257 melanoma and in the experiment on M14 melanoma were -22.5% (active) and -26.5% (active), respectively.

Take `CSc1nc(S(C)(=O)=O)nc2[nH]c(=O)[nH]c12`: the growth is 116% with DU-145 prostate; 108% in the experiment with K-562 leukemia; 89.7% with MDA-MB-231 breast; 110% with RXF 393 renal; 101% in the experiment on SF-268 CNS; 99.1% in the experiment on SF-539 CNS. Also, the growth with UACC-257 melanoma is 105%; with M14 melanoma it was 96.7%.

Take `COc1cc(N)c2ncccc2c1SC`: the growth is 104% in the experiment on DU-145 prostate; 122% in the experiment on K-562 leukemia; 95.1% in the experiment on MDA-MB-231 breast; 121% in the experiment on RXF 393 renal; 91.2% in the experiment with SF-268 CNS; 109% with SF-295 CNS. In addition, the results for the growth in the experiment with SF-539 CNS, with UACC-257 melanoma and in the experiment with M14 melanoma were 114%, 98.3% and 104%, respectively.

On to `Cc1nn(-c2ccccc2)c2nc(Cl)c(C=O)c(-c3ccccc3)c12`, for which the growth with DU-145 prostate was 101%; in the experiment on K-562 leukemia, 77.3%; in the experiment with MDA-MB-231 breast it was 96.5%; with RXF 393 renal, 105%; with SF-268 CNS it was 90.2%; with UACC-257 melanoma, 98.3%. For the same compound, the growth in the experiment on M14 melanoma was 111%.

`COc1ccc(N(C)c2ncnc3occ(C)c23)cc1`: the growth in the experiment on DU-145 prostate was -40.2% (active); in the experiment with K-562 leukemia it was 1.42% (active); in the experiment with MDA-MB-231 breast, -3.09% (active); in the experiment with RXF 393 renal, 14.4%; with SF-268 CNS, 18%; in the experiment on SF-295 CNS it was -8.16% (active). Besides, the growth is -20.4% (active) with SF-539 CNS, 66.8% with UACC-257 melanoma and 0.316% (active) in the experiment on M14 melanoma.

On to `CC1=NN(C(=O)c2nn(-c3ccc(Cl)cc3)cc2O)C(=O)C1`, for which the growth is 52.4% with DU-145 prostate; 15.3% in the experiment with K-562 leukemia; 63.2% in the experiment with MDA-MB-231 breast; 56.9% with RXF 393 renal; 38.4% in the experiment on SF-268 CNS; 67% with SF-295 CNS. Besides, the growth with SF-539 CNS was 51.9%; with UACC-257 melanoma it was 74.5%; with M14 melanoma it was 50.9%.

On to `O=[N+]([O-])c1ccc(NCSc2ccc(Cl)cc2)cc1`, for which the growth was 98.3% in the experiment on DU-145 prostate; 86.9% in the experiment with K-562 leukemia; 94.3% with MDA-MB-231 breast; 103% in the experiment on RXF 393 renal; 94.1% with SF-268 CNS; 105% in the experiment with SF-295 CNS. Besides, the results for the growth in the experiment on SF-539 CNS, in the experiment with UACC-257 melanoma and in the experiment on M14 melanoma were 99.7%, 101% and 109%, respectively.

On to `Nc1nc(Cn2c(-c3nonc3N)nc3ccccc32)nc(N2CCCCC2)n1`, for which the growth is 99% with DU-145 prostate; 49.3% in the experiment on K-562 leukemia; 84.8% in the experiment with MDA-MB-231 breast; 87.7% in the experiment with RXF 393 renal; 95.6% with SF-268 CNS; 96.7% in the experiment with SF-295 CNS. The growth in the experiment on SF-539 CNS is 101%; with UACC-257 melanoma, 93.1%; with M14 melanoma it was 98.4%.

For `O=c1c(Br)ccc(Br)cc1Br`, the growth with DU-145 prostate was -72.3% (active); in the experiment on K-562 leukemia, -11.6% (active); in the experiment on MDA-MB-231 breast, -3.63% (active); in the experiment with RXF 393 renal, -89.5% (active); in the experiment on SF-268 CNS, 14.3%; with SF-295 CNS, 46.7%. For the same compound, the growth is 15% in the experiment on SF-539 CNS and -70.2% (active) with M14 melanoma.

With `CC(=O)/C(=C/c1ccc(Br)cc1)C(=O)c1ccccc1`, the growth in the experiment on DU-145 prostate is 81.6%; in the experiment on K-562 leukemia it was 30.7%; in the experiment on MDA-MB-231 breast it was 77.4%; in the experiment on SF-268 CNS, 67.4%; in the experiment on SF-295 CNS it was 88.9%; in the experiment with SF-539 CNS, 96.7%. For the same compound, the figures for the growth in the experiment with UACC-257 melanoma and with M14 melanoma were 78.3% and 69.9%, respectively.

As for `CN(C)c1nc(N)c2nccnc2n1`, the growth was 108% in the experiment with DU-145 prostate; 128% in the experiment with K-562 leukemia; 108% in the experiment with MDA-MB-231 breast; 115% with RXF 393 renal; 101% with SF-268 CNS; 84.4% in the experiment on SF-295 CNS. Besides, the growth is 105% in the experiment on SF-539 CNS, 111% with UACC-257 melanoma and 117% in the experiment with M14 melanoma.

As for `CCCCN1C(=O)CC(SC2CC(=O)N(CCCC)C2=O)C1=O` (stereo unspecified), the growth is 103% in the experiment on DU-145 prostate; 118% in the experiment with K-562 leukemia; 108% in the experiment with MDA-MB-231 breast; 122% in the experiment on RXF 393 renal; 101% in the experiment with SF-268 CNS; 109% in the experiment with SF-295 CNS. The growth in the experiment on SF-539 CNS was 105%; with UACC-257 melanoma, 98.6%; in the experiment on M14 melanoma, 113%.

As for `COc1cc(C2CC(c3ccc4c(c3)OCO4)=NN2c2ccccc2)cc(OC)c1OC` (stereo unspecified), the growth is 107% in the experiment on DU-145 prostate; 48.8% with K-562 leukemia; 82.2% with MDA-MB-231 breast; 106% in the experiment on RXF 393 renal; 83.6% with SF-268 CNS; 91.2% in the experiment on SF-295 CNS. Moreover, the growth was 90.3% with UACC-257 melanoma and 91.6% in the experiment on M14 melanoma.

Consider `OC(CCN1CCCC1)(c1ccccc1)C1CCCCC1` (stereo unspecified), for which the growth in the experiment with DU-145 prostate was 108%; in the experiment on K-562 leukemia it was 117%; in the experiment with MDA-MB-231 breast, 104%; in the experiment on RXF 393 renal, 103%; in the experiment on SF-268 CNS, 95.9%; in the experiment on SF-295 CNS, 100%. The figures for the growth in the experiment on UACC-257 melanoma and in the experiment with M14 melanoma were 109% and 99.6%, respectively.

With `O=C(O)Cc1ccc(O)c(O)c1`, the growth is 113% in the experiment with DU-145 prostate; 102% with K-562 leukemia; 99.2% with MDA-MB-231 breast; 94.2% in the experiment on RXF 393 renal; 97.6% in the experiment with SF-268 CNS; 102% with SF-295 CNS. The growth is 89.9% with SF-539 CNS, 110% in the experiment with UACC-257 melanoma and 96.5% with M14 melanoma.

Source of the values: PubChem BioAssay (NCI).
